Screens deposited in PubChem BioAssay by National Center for Advancing Translational Sciences (NCATS).
RORgamma inh: inhibitors of mouse ROR gamma transcriptional activity; Potency, µM (highest dose often 53.6 µM), inactives show at the highest dose activity change, negative = inhibition, actives largely listed as inhibitors; hit rate 5.4% among 310,000; Drosophila S2 Gal4-RORgamma UAS-luciferase reporter, 20 h; AID 2551; P51450; further: nearly all actives have a fitted effect of over 60% in size
Target sequence (P51450 whole entry, looked up, the tested form may be a part): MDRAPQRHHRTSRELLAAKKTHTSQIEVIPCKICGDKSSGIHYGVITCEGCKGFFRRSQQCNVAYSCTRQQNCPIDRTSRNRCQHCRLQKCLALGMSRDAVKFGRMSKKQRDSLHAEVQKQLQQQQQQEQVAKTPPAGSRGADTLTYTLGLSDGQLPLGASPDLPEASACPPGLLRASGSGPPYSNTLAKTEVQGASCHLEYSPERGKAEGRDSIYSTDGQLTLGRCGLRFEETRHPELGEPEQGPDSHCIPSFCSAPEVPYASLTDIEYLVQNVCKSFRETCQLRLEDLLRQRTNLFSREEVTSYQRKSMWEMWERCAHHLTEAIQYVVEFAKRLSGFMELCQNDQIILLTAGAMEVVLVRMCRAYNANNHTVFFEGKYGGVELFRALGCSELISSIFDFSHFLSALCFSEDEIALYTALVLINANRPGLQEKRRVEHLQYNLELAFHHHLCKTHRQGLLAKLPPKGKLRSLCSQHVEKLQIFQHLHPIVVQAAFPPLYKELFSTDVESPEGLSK
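Drosophila S2 cells stably expressing Gal4-DBD/mouse RORγ fusion under metallothionein promoter plus UAS-luciferase; compound 1 h, then 700 uM CuSO4 induction for 20 h at ambient temperature; inhibition read as reduced luminescence.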
Gal4-VP16 FLuc: Gal4-VP16 reporter inhibition counter-screen | hit rate 3.5% among 310,000 | Potency, µM (highest dose often 53.6 µM), for the others: top-dose activity, negative = inhibition, hits mostly inhibitors | AID 2546 | Drosophila S2 Gal4-VP16 UAS-luciferase, luminescence, 20 h;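 further: Gal4-VP16 expression switched on by copper sulfate through the metallothionein promoter; nearly all actives have a fitted effect of over 50% in size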
Luc counter: blocks Kinase-Glo luciferase, a counter-screen artifact | hit rate 0.28% among 200,000 | Kinase-Glo luciferase, ATP luminescence, 8 min | Q27757 | Potency, µM (top dose mostly 38.3 µM), inactives show at the top dose activity change, negative = inhibition, actives largely listed as inhibitors; further: nearly all actives have a fitted effect of over 60% in size
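Inhibition of Kinase-Glo luciferase light generation was assessed at 10 uM ATP in pH 7.2 imidazole buffer, with luminescence measured after eight minutes at ambient temperature.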
Active calls of the source: *; [ ] = remark or other dose. This is a sample that favours compounds with a hit; in the whole collection about 6.2% have one here. The call rests on the fitted dose curve; in most records, active means well fitted curve in the direction sought with a large enough effect; inconclusive means small, poorly fitted or top-dose-only effect, or another doubt; inactive means no such curve, though single readings can be large; an effect the other way counts as inactive or inconclusive. On the % scale 0 is the no-effect control and ±100 the full control effect; potency means the concentration at half of the fitted maximal effect.

Screening COc1cc(C(Nc2ccccn2)c2ccc3ccc(C)nc3c2O)cc(OC)c1O (stereo not given) returned RORgamma inh 7.1µM*, Gal4-VP16 FLuc 13µM* and Luc counter -3%.
`Cc1ccnc(NC(=O)c2cccc(NS(=O)(=O)c3ccccc3C)c2)c1` gave RORgamma inh inconclusive, Gal4-VP16 FLuc 3% and Luc counter -4%.
Screening CCOC(=O)c1c(NC(=O)CSc2nnc(Cc3ccccc3)o2)sc(C)c1C returned RORgamma inh inconclusive, Gal4-VP16 FLuc 1% and Luc counter -3%.
`Clc1ccc2ncnc(NCc3ccc4c(c3)OCO4)c2c1` gave RORgamma inh inconclusive, Gal4-VP16 FLuc 7.9µM* and Luc counter -1%[39.9 µM].
Screening COc1ccc(C2=NOC(C(=O)NCc3cccnc3)C2)cc1 (stereo not given) returned RORgamma inh -7% and Gal4-VP16 FLuc 13%.
Screening CCN(CC)S(=O)(=O)c1cccc(NC(=O)COC(=O)C2CC3C=CC2C3)c1 (stereo not given) returned RORgamma inh -5%, Gal4-VP16 FLuc inconclusive and Luc counter -2%.
Screening CCn1ncc(/C=C/C(=O)c2ccccc2)c1C returned RORgamma inh -76%, Gal4-VP16 FLuc inconclusive and Luc counter 10µM*.
`CC(=O)Nc1ccc(OS(=O)(=O)O)cc1` gave RORgamma inh -2% and Gal4-VP16 FLuc -9%.
COC(=O)c1cnc(SCc2ccc(C)cc2)n1C was read as RORgamma inh -33%, Gal4-VP16 FLuc inconclusive and Luc counter -1%.
`c1ccc(COc2cccc(CN3CCc4ccccc4C3)c2)cc1` gave RORgamma inh 5% and Gal4-VP16 FLuc -6%.
For Cc1cc(C)c2c(=O)[nH]c(SCC(=O)Nc3ccccc3)nc2n1 the results were RORgamma inh -15%, Gal4-VP16 FLuc -2% and Luc counter 0%.
For CCOc1ccc2nc(NC(=O)CCn3cccc3)sc2c1 the results were RORgamma inh 5µM*, Gal4-VP16 FLuc inconclusive and Luc counter -2%.
For CC(=O)Nc1ccc(-c2csc(NC(=O)c3ccc(C)o3)n2)cc1 the results were RORgamma inh 24%, Gal4-VP16 FLuc 8% and Luc counter -4%.
Screening O=C(CCN1CCCCC1)c1ccc2c(c1)OCO2 returned RORgamma inh 3.2µM*, Gal4-VP16 FLuc 13µM* and Luc counter -1%.
O=C(O)/C=C/C(=O)c1c(-c2ccccc2)[nH]c2ccccc12 was read as RORgamma inh 14µM* and Gal4-VP16 FLuc inconclusive.
CN(CCC#N)c1ccc(/C=C(\C#N)c2ccccn2)cc1 was read as RORgamma inh 10µM*, Gal4-VP16 FLuc 10µM* and Luc counter inconclusive.
Screening CCOC(=O)c1c(C)[nH]c(C)c1S(=O)(=O)N(C)CC(=O)NCc1cccc(Br)c1 returned RORgamma inh 2% and Gal4-VP16 FLuc 5%.
For Fc1ccc(COc2ccc(Cl)cc2/C=N/Nc2nc(N3CCCC3)nc(N3CCCC3)n2)cc1 the results were RORgamma inh inconclusive, Gal4-VP16 FLuc 5% and Luc counter -1%.
Screening Cc1ccc(O)c(C(=O)c2cnn(-c3ccccc3)c2)c1 returned RORgamma inh 33%, Gal4-VP16 FLuc 6% and Luc counter -11%.
C/C(CCC(=O)OC[C@@H]1O[C@H](C#Cc2ccccc2)C=C[C@@H]1Oc1ccc(C)cc1)=N/O[C@@H](C)c1cc(-c2c(C)cc(C)cc2C)no1 was read as RORgamma inh 3%[10 µM] and Gal4-VP16 FLuc 2%[10 µM].
For COc1ccc(C(=O)NNC(=O)OC(C)(C)C)cc1 the results were RORgamma inh 7% and Gal4-VP16 FLuc 12%.
Screening CN1CCN(Cc2cc(COCc3ccccc3)c3cccnc3c2O)CC1 returned RORgamma inh 2µM*, Gal4-VP16 FLuc 1.3µM* and Luc counter -4%.
CSc1ccc(Cc2ccc(Cl)cc2Cl)nn1 was read as RORgamma inh 14%, Gal4-VP16 FLuc -2% and Luc counter 1%.
